Bioassay records: PubChem BioAssay, National Center for Advancing Translational Sciences (NCATS)
BAZ2B block – qHTS Assay for Inhibitors of BAZ2B; Bromodomain adjacent to zinc finger domain protein 2B (Homo sapiens), Q9UIF8; AlphaScreen BAZ2B-H3K14Ac peptide displacement; Potency, µM (top dose mostly 114 µM), for inactives: at the highest dose activity change, negative = inhibition, actives largely listed as inhibitors; 4.4% of 360,000 active; AID 504333, 2011; note: % is set by controls: 0 for no effect and ±100 for the full control effect; nearly all actives have a fitted effect of over 60% in size
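AlphaScreen luminescence quantifies BAZ2B engagement of H3K14Ac peptide; the protein and biotinylated peptide are both at 50 nM final, buffer PBS pH 7.4 with 0.01% Tween-20, all steps at room temperature.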
HP1b chromo inh – HTS for Inhibitors of HP1-beta Chromodomain Interactions with Methylated Histone Tails; 0.56% of 390,000 active; Potency, µM (highest dose often 114 µM), inactives show at the highest dose activity change, negative = inhibition, most hits filed as inhibitors; Chromobox protein homolog 1 (Homo sapiens), P83916; AlphaScreen HP1-beta / biotin-H3K9me3 peptide binding; note: nearly all actives have a fitted effect of over 70% in size
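AlphaScreen: HP1-beta (50 nM) preformed 30 min with biotin-H3(1-18)K9me3 peptide (50 nM) in PBS pH 7.4, 0.01% Tween-20. Compound added for 30 min at RT, then streptavidin donor/nickel chelate acceptor beads (10 ug/mL) for 30 min.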
L3MBTL1 block – qHTS Assay for the Inhibitors of L3MBTL1; AlphaScreen L3MBTL1–H3K9me1 peptide binding; Potency, µM (series often up to 57.1 µM), inactives show at the highest dose activity, negative = inhibition, usual class: inhibitors; Lethal(3)malignant brain tumor-like protein 1 (Homo sapiens), Q9Y468; AID 485360, 2010; 0.66% of 230,000 active; note: % is set by controls: 0 for no effect and ±100 for the full control effect; nearly all actives have a fitted effect of over 60% in size
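L3MBTL1 (50 nM) pre-complexed 30 min with biotinylated H3(1-15)K9me1 peptide (75 nM), then compounds added for 30 min at room temperature; AlphaScreen streptavidin donor/nickel chelate acceptor beads (10 ug/mL final) read after 30 min dark incubation.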
Sfp PPTase inh – qHTS Assay for Inhibitors of Bacillus subtilis Sfp phosphopantetheinyl transferase (PPTase); 4'-phosphopantetheinyl transferase ffp (Bacillus subtilis), Q9F4F7; Biochemical Sfp PPTase activity, qHTS; Potency, µM, inactives show largest response in the series, negative = inhibition, hits mostly inhibitors; 3.5% of 310,000 active; AID 1490, 2009;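 note: the enzyme is Sfp with the accession as filed and its product quenches rhodamine fluorescence; 0% = enzyme reaction without inhibitor and -100% = no enzyme wells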
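Sfp 15 nM + cpd, 15 min RT; start w/ rhodamine-CoA 5 uM, BHQ-2-YbbR 12.5 uM (final); 50 mM Hepes pH 7.6, 10 mM MgCl2, 0.01% NP-40, 0.01% BSA; read 525/598 nm at 0 and 30 min.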
G9a block – qHTS Assay for Inhibitors of Histone Lysine Methyltransferase G9a; AID 504332, 2011; G9a H3K9 monomethylation, AlphaScreen, 2 h; 8.8% of 350,000 active; Histone-lysine N-methyltransferase EHMT2 (Homo sapiens), Q96KQ7; Potency, µM (top dose mostly 102 µM), for inactives: top-dose activity, negative = inhibition, most hits filed as inhibitors; note: % is set by controls: 0 for no effect and ±100 for the full control effect; nearly all actives have a fitted effect of over 75% in size
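Chemiluminescent proximity detection of H3K9 monomethylation, read after 10 min bead incubation in the dark. Reaction: 20 nM G9a, 500 nM biotin-H3K9 peptide, 20 uM SAM cofactor, 2 h, room temperature, following 15 min enzyme-compound preincubation.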
JMJD2A Tudor inh – qHTS Assay for Inhibitors of JMJD2A-Tudor Domain | Lysine-specific demethylase 4A (Homo sapiens), O75164 | 4.4% of 390,000 active | Potency, µM (titrated, usually from 114 µM), for the others: at the highest dose activity change, negative = inhibition, hits mostly inhibitors | AlphaScreen JMJD2A-Tudor / H3K4me3 peptide binding | AID 504339, 2011; note: % is set by controls: 0 for no effect and ±100 for the full control effect; nearly all actives have a fitted effect of over 50% in size
Numbers without * were called inactive; u = inconclusive; x = not tested or not shown; [ ] = another dose, or the depositor's remark. Hits are enriched below; roughly 12% of the tested compounds scored in any of these assays. Calls come from the whole dose curve; as a rule, active = well fitted curve in the direction sought with a large enough effect; inconclusive = small, poorly fitted or top-dose-only effect, or another doubt; inactive = no such curve, though single readings can be large; an effect the other way counts as inactive or inconclusive. Potency is the fitted concentration of half-maximal effect.

SMILES | BAZ2B block | HP1b chromo inh | L3MBTL1 block | Sfp PPTase inh | G9a block | JMJD2A Tudor inh
O=C(/C=C/c1ccco1)NC(=S)Nc1cccc(-c2nc3ccccc3o2)c1 | 45µM* | -18% | -13% | u | u | 50µM*
Cc1ccc(N=Cc2sc(O)c3ccccc23)cc1 | 33% | 67% | 34% | 32µM* | 8.9µM* | 14%[57.1 µM]
CC12CCC(O)CC1=CCC1C2CCC2(C)C1CCC21CCC(=O)O1 (stereo not given) | 10% | 1% | 2% | 0% | 15%[59 µM] | -13%
Cc1c(C)n(CC(O)CN2CCOCC2)c2ccccc12 (stereo not given) | x | 71µM* | -5% | -13% | 13µM* | 22µM*
COC(=O)C1C(=O)C2=C(CC1C)NC(=O)CC2c1ccccc1 (stereo not given) | 11% | 42% | -10% | -22% | 19%[12.7 µM] | -4%
CO/N=C(\Cn1ncc(N2CCCC2)c(Br)c1=O)c1ccc(Cl)cc1 | u | 51% | x | 89µM* | u | -10%[57.1 µM]
COc1ccc(NC(=S)NCc2ccco2)cc1 | -31% | 24% | -1% | 4% | x | -10%
COC(=O)[C@H](COC(C)(C)C)NC(=O)O[C@@H]1C(=O)c2cc(Br)ccc2O[C@H]1c1cccc(OC)c1 | x | x | x | -14% | x | x
Brc1ccsc1/C=N/Nc1ccccc1 | x | 7% | x | x | x | -19%
COc1ccc(/C=C2\CCC(C3CCCC3)C2=O)cc1OC (stereo not given) | -2% | 25% | x | -3% | -1% | -7%
COc1ccc(N2CCN(S(=O)(=O)c3ccc(Cl)s3)CC2)cc1 | -17% | -5% | -6% | -5% | -25% | -10%
C#CCOCCOCCOCCNc1nc(N2CCN(C(=O)C([C@@H](C)CC)n3cc(C(N)COC(=O)C(F)(F)F)nn3)CC2)nc(N2CCN(C(=O)[C@H](CCCCN)n3cc(C(N)[C@H](C)CC)nn3)CC2)n1 (stereo not given in full) | x | 18% | x | x | x | 56µM*
CCCCCOc1ccc(NC(=O)Cc2csc(C)n2)cc1 | 0% | 57% | x | x | 6%[59 µM] | -7%
Cc1ccccc1OCCNc1cc(N2CCNCC2)ccc1[N+](=O)[O-] | u | x | -12% | -2% | 32µM* | x
CCOC(=O)N1CCc2c(sc3c2C(=O)NC(c2ccccc2)N3)C1 (stereo not given) | -4% | 41% | -5% | 56µM* | u | -15%
Nc1nc(CSCCO)nc(Nc2ccc(F)cc2)n1 | 11% | 25% | 4% | 8% | 20%[59 µM] | -6%
CC(C)(C)CNc1cc(N2CCOCC2)ccc1[N+](=O)[O-] | u | -17% | -30% | 1% | 32µM* | u
O=C1c2ccccc2C(Nc2ccc3c(c2)OCO3)N1Cc1ccco1 (stereo not given) | 45µM* | u | -7% | -29% | 10µM* | 56µM*
CSc1ccccc1C(=O)N(C)C(c1ccccc1)c1ccccc1 | 6% | 51% | x | -17% | 8%[59 µM] | -3%
Cc1cc(O)c(C(C)C)cc1N=Nc1ccccc1C(=O)O | u | u | -9% | 6% | 40µM* | u
NCCCC[C@@H]1NC(=O)[C@H](CCC(=O)O)NC(=O)c2cc([N+](=O)[O-])cc(I)c2SC[C@@H](C(=O)NCC(N)=O)NC1=O | u | 24% | 7% | 5% | 3.2µM* | 22µM*
CCN(C(=S)NC(=O)C1CC1)c1ccccc1 | -22% | 12% | x | u | 35µM* | -13%
COc1ccc(N2C(=O)C(Cl)=C(Nc3c(C)n(C)n(-c4ccccc4)c3=O)C2=O)cc1 | u | 17% | -3% | 45µM* | 8.9µM* | u
O=C(CCc1ccc(S(=O)(=O)N2CCOCC2)cc1)Nc1ccc(F)c(F)c1F | x | 24% | 10% | x | x | -19%
O=C1NC(=S)S/C1=C1\Sc2ccccc2N1CCCS(=O)(=O)O | u | u | -24% | 25µM* | 10µM* | 17%[11.4 µM]
SMILES | BAZ2B block | HP1b chromo inh | L3MBTL1 block | Sfp PPTase inh | G9a block | JMJD2A Tudor inh
O=C(N/C(=C/C=C/c1ccccc1)C(=O)N1CCCCC1)c1ccc([N+](=O)[O-])cc1 | -35% | 1% | x | -14% | 50µM* | u
CCOc1cccc(C(=O)NNC(=O)C2C3C=CC(C3)C2C(=O)O)c1 (stereo not given) | -14% | 23% | x | 35µM* | -3% | -5%
O=S(=O)(NCc1nc2cccnc2n1Cc1ccc(F)cc1)c1ccc(Cl)s1 | 10% | 15%[57 µM] | x | x | 21%[59 µM] | -17%
COCCCN=C1NN=C(c2cc(C)n(-c3ccccc3F)c2C)CS1 | 71µM* | -4% | -26% | u | 50µM* | u
Cc1c(C(=O)Nc2ccncc2)sc2nc(-c3ccccc3)cn12 | u | 30% | 2% | -2% | u | u
Cc1nc2sc3c(O)cc(=O)[nH]c3c2c(C)c1C | -6% | 25% | x | -9% | 50µM* | -23%
Cc1nc(SCC(=O)Nc2ccc(CN3CCCC3)cc2)c2c(C)c(C)sc2n1 | -31% | 9% | -9% | x | 6%[12.7 µM] | -18%
COc1cc(OC)c(OC)cc1CN1CCN(Cc2cccc(F)c2)CC1 | -31% | -15% | 1% | 10% | u | 56µM*
O=C1OCCN1CCNCc1cn(-c2ccc(F)cc2)nc1-c1ccccc1Cl | -18% | 28% | -3% | 8% | u | -13%
O=C(c1ccncc1)N1CCN(S(=O)(=O)c2ccccc2Br)CC1 | 8% | 21% | 3% | x | -3%[59 µM] | -1%
N#CC1=C(SCC(=O)c2ccc(Cl)cc2)NC2=C(C(=O)CCC2)C1c1ccco1 (stereo not given) | u | 4% | -4% | 45µM* | u | u
O=c1cc(-c2cc(O)c(O)c([C@@H]3O[C@H](CO)[C@@H](O)[C@H](O)[C@H]3O)c2)oc2cc(O[C@@H]3O[C@H](CO)[C@@H](O)[C@H](O)[C@H]3O)cc(O)c12 | x | x | x | -8% | x | x
Cc1c(C(=O)O)cnc2c([N+](=O)[O-])cnn12 | -26% | -1% | u | 7% | 56µM* | 8.9µM*
Cc1nnc(N/N=C/c2ccccc2O)n1N | 40µM* | 38% | x | 18% | -6% | u
Cc1cc(Cl)ccc1NC(=O)CCC(=O)N/N=C/c1cc([N+](=O)[O-])ccc1O | 6% | 28% | 15% | -11% | -1% | 1%
Cc1cc2cc(CCNS(=O)(=O)c3ccc(Br)cc3)c(=O)[nH]c2cc1C | -12% | -6% | x | x | -5%[59 µM] | -32%
Cc1cc(=O)c(C(=O)N[C@@H](C(=O)N[C@@H]2C(=O)N3C(C(=O)O)=C(CSc4nnnn4C)CS[C@H]23)c2ccc(O)cc2)c[nH]1 | x | x | x | -23% | -1%[12.7 µM] | x
COc1ccc2cc(CNc3ccccc3)c(=O)n(CC(=O)Nc3ccc(C)cc3C)c2c1 | -31% | 24% | x | x | -2%[59 µM] | -10%
